# Screening data: PubChem BioAssay, several laboratories
# HSV replic up – enhancers of HSV replication in host cells, fold increase, host cell viability; HSV replication augmentation in cells; maximum fold increase; 0.005% of 220,000 active; AID 1956, 2009; in the data active = maximum fold increase above about 1.5; tested in PC3 cells
# m-calpain inh – inhibitors of pig calpain II, primary screen, biochemical, fluorogenic peptide substrate, 1536-well; purified calpain II, 30 min; 0.37% of 220,000 active; inhibition, % at 16 µM; AID 1236, 2008;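 active = inhibition above about 50%, limit read from the data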
# ROMK primary – ROMK potassium channel modulators, primary screen, cell-based, thallium flux, MLSMR library. 2% of 130,000 active. Tet-inducible ROMK, thallium flux fluorescence; actives lie on both sides. B-score at 10 µM;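 active = signal ratio slope over the read window, or its plate-corrected B-score, at least 3 SD from the plate mean, either direction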;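 note: B-score of the F/F0 ratio slope over 7 to 12 s after thallium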
# Target sequence (P48048 whole entry, looked up): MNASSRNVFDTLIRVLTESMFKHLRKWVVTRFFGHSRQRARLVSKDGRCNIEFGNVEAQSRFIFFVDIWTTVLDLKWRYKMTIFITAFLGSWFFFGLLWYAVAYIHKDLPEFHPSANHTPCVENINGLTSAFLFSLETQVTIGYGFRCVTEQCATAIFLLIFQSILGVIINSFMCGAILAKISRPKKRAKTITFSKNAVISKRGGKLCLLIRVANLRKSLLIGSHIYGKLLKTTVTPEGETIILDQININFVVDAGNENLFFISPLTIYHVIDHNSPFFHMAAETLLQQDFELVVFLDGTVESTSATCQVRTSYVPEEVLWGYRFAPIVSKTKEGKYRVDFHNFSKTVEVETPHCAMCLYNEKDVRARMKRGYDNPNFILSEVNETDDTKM
# Arbovirus anti – antivirals against arbovirus infection, primary screen, cell-based, full library, 10K replicate subset | arbovirus infection cell-based antiviral screen | inhibition, % at 10 µM | 0.37% of 200,000 active; in the data active = inhibition above about 30%
# HMGR II inh – inhibitors of E. faecalis class II HMGR, primary screen, biochemical, Enterococcus faecalis. inhibition, % at 10 µM. purified E. faecalis HMGR, NADPH absorbance 340 nm kinetic. HMG-CoA reductase (Enterococcus faecalis, mvaE). 0.41% of 190,000 active. AID 1066, 2008;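 active = inhibition above a set limit, the median over all tested compounds plus 3 SD, cut at about 9.5% in these data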;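 note: enzyme runs in reverse so mevalonate oxidation gives rising NADPH absorbance; 0% = complete reaction with DMSO and 100% = background rate lacking mevalonate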
# Numbers without * were called inactive; i = inactive; x = no result given; ! = not active in a repeat. An excerpt weighted towards active compounds, which were near 2.1% of everything screened.
SMILES,HSV replic up,m-calpain inh,ROMK primary,Arbovirus anti,HMGR II inh
N#C/C(=C\c1ccc(C#N)cc1)C(=O)c1ccccc1,i,-19,x,x,x
Cc1ccc(/C=N/NC(=O)CNC(=O)c2cccc([N+](=O)[O-])c2C)o1,i,-21,0.36,17,-3
COCCn1c(CN2CCN(C)CC2)nc2c1c(=O)n(C)c(=O)n2C,i,85*,x,15,2
CCOc1cc(CNc2ccc(O)cc2)cc(Br)c1OCc1ccccc1F,i,73*,x,-23,-1
Cc1cccn2cc(-c3ccc(S(=O)(=O)N4CCOCC4)cc3)nc12,i,i,x,-1,2
Cc1nc(-c2ccc(S(=O)(=O)NCc3cccnc3)s2)cs1,i,17,-0.32,x,x
O=C1C2C3C=CC(C3)C2C(=O)N1Nc1c(Cl)cc(Cl)cc1Cl (configuration not stated),i,21,-0.057,4,-3
Cc1ccc(OCC(O)CN2C(=O)NC(C)(C)C2=O)cc1 (configuration not stated),i,-22,0.95,3,14*
C[C@H]1[C@H](C)CC[C@]2(C(=O)O)CC[C@]3(C)C(=CC[C@@H]4[C@@]5(C)C[C@@H](O)[C@H](O)C(C)(C)[C@@H]5CC[C@]43C)[C@H]12,i,-90,0.71,-37,18*
CC(C)(C)c1cc(CCC(=O)NN)cc(C(C)(C)C)c1O,i,-20,-0.072,-4,2
CCOC(=O)N1CCN(C(=O)CSc2ccc(-c3cccnc3)nn2)CC1,i,-17,1.1,-4,10*
COc1ccc2c(c1)C(=O)CC(O)(C(F)F)O2 (configuration not stated),i,51*,x,x,x
COc1ccc(C)cc1NC(=O)COC(=O)C1CCN(C(=O)c2ccc(Cl)cc2)CC1,i,20,-0.017,0,19*
CCc1nnc(NS(=O)(=O)c2ccc(NC(=S)NC(=O)c3ccccc3)cc2)s1,i,23,0.08,8,-9
COc1ccc(NC(=S)NC(=O)c2ccccc2Cl)cc1,i,1,5.4*,4,-2
COc1ccc(N2C(=O)N(Cc3cccc(F)c3)c3ccccc3S2(=O)=O)cc1,i,63*,-0.35,-11,-2
CC1(C)C(C=C(Cl)Cl)C1C(=O)Nc1ccc([N+](=O)[O-])cc1 (configuration not stated),i,53*,-0.26,-35,3
CC(C)(C)c1ccc(C(=O)Nc2cccc([N+](=O)[O-])c2)cc1,i,50*,0.46,-2,-3
CCCCN(CCCC)CC(O)COc1ccccc1Br (configuration not stated),i,-2,x,39*,-6
CN(C)NC(=S)NC1CC2CCC1C2 (configuration not stated),i,-5,0.68,x,x
CCOC(=O)C(NC(=O)c1cccc(Cl)c1)(OCc1ccc(F)cc1)C(F)(F)F (configuration not stated),i,-10,x,49*,2
C(=N\Nc1nc(-c2ccccc2)cs1)/c1ccncc1,i,38,x,15,2
O=C(O)CCC(=O)/C=C/c1ccccc1,i,-11,0.32,0,12*
OCc1cn(-c2ccccc2)nc1-c1ccc(-c2nn(-c3ccccc3)cc2CO)cc1,i,-72,0.016,3,-4
COc1ccc(N=C2S/C(=C\c3ccc(OC(C)C(=O)O)c(OC)c3)C(=O)N2CCc2c[nH]c3ccccc23)cc1 (configuration not stated),i,-237,x,-6,3
SMILES,HSV replic up,m-calpain inh,ROMK primary,Arbovirus anti,HMGR II inh
COc1ccc(-n2c(SCC(=O)Nc3ccc(Br)cc3)nc(O)cc2=O)cc1,i,-23,-0.065,x,x
Cc1ccc(S(=O)(=O)N2CCN(c3nccnc3C#N)CC2)cc1,i,13,x,x,x
N[C@@H](Cc1cc(I)c(Oc2ccc(O)c(I)c2)c(I)c1)C(=O)O,i,1,x,47*!,-3
CCc1nnc(NS(=O)(=O)c2ccc(NC(=S)NC(=O)c3ccc(Br)cc3)cc2)s1,i,70*,0.53,17,-9
CN(C)C(CNC(C(=O)Nc1ccc([N+](=O)[O-])cc1Br)c1ccccc1)c1ccccc1 (configuration not stated),i,53*,-0.03,-1,-2
CCOC(=O)Cc1nn(Cc2ccccc2)c(=O)c2ccccc12,i,-3,-0.27,-9,14*
CCC(C(=O)OC)n1c(-c2ccccc2)nc2ccccc2c1=O (configuration not stated),i,11,0.43,0,12*
CN(N)C(=S)Nc1ccc(F)cc1,i,-7,x,2,-1
C/C(=N\Nc1nc2ccccc2[nH]1)c1ccc2c(c1)OCO2,i,41,-0.071,36*,-6
N#Cc1c(SCc2cccc(Cl)c2)sc(C(=O)c2ccccc2)c1N,i,11,x,48*,-6
